From PubChem BioAssay
Compounds with a hit are over-represented: about 3.3% of the library has one in this group of screens.
FGF22 binding: FGF22 (human) thermal shift binding | Q9HCT0 | recombinant FGF22 thermal shift, SYPRO orange fluorescence; percent of sucrose octasulfate shift, DMSO zero | activity (Tm shift, normalised), % at 9.99 µM | 340,000 compounds, 1.5% hits | AID 651658;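 active means mean Tm shift, scaled 0 neutral to 100 positive control, at about 1.3% or above, every replicate too, limit read from the data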
Target sequence (Q9HCT0 whole entry, looked up): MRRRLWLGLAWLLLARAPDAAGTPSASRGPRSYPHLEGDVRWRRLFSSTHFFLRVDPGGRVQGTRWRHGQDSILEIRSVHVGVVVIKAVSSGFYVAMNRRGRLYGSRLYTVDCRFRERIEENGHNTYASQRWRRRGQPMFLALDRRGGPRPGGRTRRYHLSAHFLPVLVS
ERAP1 HTS inh: inhibitors of human ERAP1 aminopeptidase; 340,000 compounds, 0.15% hits; recombinant ERAP1, Leu-AMC fluorescence, 60 min; inhibition, % at 10.7 µM; Q9NZ08;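 active means mean replicate inhibition of at least 30%, or all replicates individually reaching that 30% level; inactive means mean below 30% and not every replicate reaching it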;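 further: 0% = neutral control wells and 100% = L-leucinethiol positive control wells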
Casp6 inh: inhibitors of human caspase-6 | P55212 | 350,000 compounds, 0.53% hits | purified caspase-6, Z-VEID-R110 cleavage fluorescence | inhibition, % at 12.5 µM;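 active means mean inhibition across replicates at least about 35%, with every replicate also reaching that limit, limit read from the data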;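 further: 0% = median of neutral control wells and 100% = no fluorescence left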
Target sequence (P55212 24-179 limits assumed): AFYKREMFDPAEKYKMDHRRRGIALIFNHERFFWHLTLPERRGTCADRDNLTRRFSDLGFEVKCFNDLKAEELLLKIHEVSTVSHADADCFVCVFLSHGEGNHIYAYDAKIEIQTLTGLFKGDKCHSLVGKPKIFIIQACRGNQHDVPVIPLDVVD
Target sequence (P55212 194-293 limits assumed): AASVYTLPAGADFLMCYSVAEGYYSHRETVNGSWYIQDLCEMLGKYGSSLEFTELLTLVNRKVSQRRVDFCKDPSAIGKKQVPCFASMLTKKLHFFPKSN
INS-1E GSIS act: primary screen for activators of insulin secretion dependent on glucose, INS-1E cells, GLuc reporter luminescence; INS-1E GLuc reporter insulin secretion, 2-3 h; activation, % at 16.6 µM; 370,000 compounds, 0.61% hits; AID 743287;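 active means lowest replicate activation of at least 40%, so every replicate reaches that level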;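 further: 0% = median of neutral control wells and 100% = median of IBMX positive control wells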
SIRT5 block: blocks human SIRT5 desuccinylation of peptide | Q9NXA8 | Purified SirT5, succinyl-peptide AMC, trypsin-coupled fluorescence | inhibition, % at 15 µM | 330,000 compounds, 1.1% hits; in the data active means inhibition above about 15%
Active calls of the source: *; nt = no result shown; ! = not active in a repeat.

SMILES	FGF22 binding	ERAP1 HTS inh	Casp6 inh	INS-1E GSIS act	SIRT5 block
CN(C)CC(=O)N[C@@H]1CC[C@H](CCn2cc(C3CC3)nn2)O[C@H]1CO	0	1	-7	5	-1
O=S(=O)(c1ccccc1)N1CCCCN2[C@H](C1)[C@H](c1ccc(C#CC3CCCC3)cc1)[C@@H]2CO	0	2	0	3	19*
CCn1c(SCC(=O)Nc2ccccc2C(=O)OC)nnc1-c1ccc(N)cc1	nt	nt	nt	22	nt
CC(=O)c1ccc(NC(=O)CN2C(=O)/C(=C/C=C/c3ccccc3)SC2=S)cc1	1.4*	-5	0	-11	-4
Cc1cccc(N2CCN(C(=S)c3ccc([N+](=O)[O-])cc3)CC2)c1	0	1	-2	-2	6
O=C(O)c1ccccc1NS(=O)(=O)c1ccc(N/N=C/c2ccc(O)c(O)c2)c([N+](=O)[O-])c1	0	-24	64*	-14	21*
O=C(CNc1n[nH]c(=O)[nH]c1=O)N/N=C/C=C/c1ccccc1	0	-5	-3	12	1
COc1ccc(-n2c(NN)nc3sc4c(c3c2=O)CCCC4)cc1	43*	0	0	8	-3
CCCCCCN1C[C@H](O)[C@@H](n2cc(COC(=O)c3ccccc3)nn2)C[C@@H]1c1ccc(C)cc1	0	nt	-1	-27	-1
COCC(=O)N(C)C[C@@H]1Oc2cc(C#Cc3ccccc3)ccc2S(=O)(=O)N([C@H](C)CO)C[C@H]1C	1	1	0	-27	6
CC(C)(C)NCC(O)COc1ccc(Br)cc1 (configuration not stated)	44*	-5	-5	3	-5
CCCCCc1ccc(-c2cn(CCCOCc3ccccc3)nn2)cc1	4.2*	-2	6	nt	-1
CC(C)c1ccc(NC(=O)COc2ccccn2)cc1	43*	0	-3	4	-5
Cc1ccc(S(=O)(=O)N2[C@@H](c3ccc(C(C)(C)C)cc3)C(C(=O)O)=CC[C@H]2c2ccc(Cl)cc2)cc1	41	2	26	-15	16*
O=C(CCSc1ccccc1)N1CCCC1	44*	-3	0	7	2
C[C@H](CO)N1C[C@H](C)[C@H](CN(C)C(=O)Nc2ccc(C(F)(F)F)cc2)Oc2ccc(NC(=O)CCCCCC(=O)Nc3ccccc3N)cc2CC1=O	0	nt	nt	-7	nt
O=C(C[C@@H]1CC[C@H]2[C@@H](COC[C@H](O)CN2C(=O)Nc2cc(Cl)cc(Cl)c2)O1)N1CCCCC1	0	0	-1	-18	-3
CCC(=O)N1CC(=O)N2[C@H](CO)[C@@H](c3ccc(C#CC(C)C)cc3)[C@H]2C1	nt	nt	nt	-3	nt
C=C(C)CNC(=O)c1ccc(OC2CCN(S(=O)(=O)N(C)C)CC2)cc1	0	4	0	nt	0
COC(=O)c1ccc(/C=N/Nc2nc(N3CCCCC3)nc(N3CCCCC3)n2)cc1	44*	-5	-3	-1	7
COc1ccc(CCNC(=O)CSc2n[nH]c(N)n2)cc1	0	-5	0	5	-1
C[C@H](CO)N1C[C@H](C)[C@H](CN(C)C(=O)Cc2ccccc2)Oc2cc(C3=CCCCC3)ccc2S1(=O)=O	0	-2	-2	-27	15*
CCCCOc1ccc(CN=C(N)N)cc1Cl	0	2	0	-31	-4
O=C(C[C@@H]1CC[C@H]2[C@@H](COC[C@H](O)CN2C(=O)Nc2ccc(Cl)cc2)O1)NCC1CCCCC1	0	nt	nt	-16	nt
CN1C(=O)c2cc(NS(=O)(=O)c3cccc(F)c3)ccc2OC[C@@H]2O[C@H](CC(=O)NCCN3CCCCC3)CC[C@H]21	nt	nt	nt	5	-3
SMILES	FGF22 binding	ERAP1 HTS inh	Casp6 inh	INS-1E GSIS act	SIRT5 block
CCC(=O)Nc1ccc2c(c1)C(=O)N(C)C[C@@H](OC)[C@@H](C)CN(CCC(F)(F)F)[C@H](C)CO2	0	4	-3	-8	16*
O=C(N/C(=C/c1ccco1)C(=O)N1CCOCC1)c1ccc([N+](=O)[O-])cc1	0	4	-2	7	1
C/C(=N/NC(=O)c1cc(-c2ccc(Br)s2)[nH]n1)c1ccco1	1.4*	-3	-1	8	-2
C/C(N)=C(/C#N)C(=O)CSc1nnc(Nc2c(C)cccc2C)s1	43*	2	7	nt	nt
O=C(O)c1cc(-c2ccccc2)n(-c2ccccc2)n1	nt	nt	nt	-12	nt
CNC(=S)N1N=C(c2ccc(C)cc2)CC1c1ccc(N(C)C)cc1 (configuration not stated)	44*	4	-2	nt	-2
O=C(O)c1ccccc1-c1c2cc(I)c(=O)c(I)c-2oc2c(I)c(O)c(I)cc12	0	106*	-226	-19	29*
O=C(Nc1ccc2c(c1)[C@@H]1C[C@H](CC(=O)N3CCCCC3)O[C@H](CO)[C@@H]1O2)NC1CCCCC1	nt	nt	nt	7	nt
CS/C(=C/[N+](=O)[O-])Nc1cccc2c1C(C)CC2(C)C (configuration not stated)	44*	0	-2	1	-1
CCCCN(Cc1nc2ccccc2c(=O)[nH]1)C(=O)c1nn(C)c(=O)c2ccccc12	nt	2	-1	47*	-4
CO[C@H]1CN(C)C(=O)c2cc(NS(=O)(=O)CC(F)(F)F)ccc2OC[C@@H](C)N(C(=O)c2ccc3c(c2)OCO3)C[C@H]1C	0	-1	-1	-19	nt
CC(C)(c1ccccc1)c1ccc(OCC(O)CNC2CCN(Cc3ccccc3)CC2)cc1 (configuration not stated)	0	6	4	666*	2
O=C(N/C(=C/c1cccs1)C(=O)N1CCOCC1)c1ccccc1	44*	-2	-1	1	-2
O=C(Nc1cc(F)ccc1F)N1CC(=O)N2[C@H](CO)[C@@H](c3ccc(C#CC4CCCC4)cc3)[C@@H]2C1	nt	1	0	-6	4
